High-throughput results from PubChem.
NALP1 yeast inh – blocks the NALP1 inflammasome reconstituted in yeast; inhibition, % at 10 µM; AID 2071; actives 0.61% (n = 280,000); S. cerevisiae NALP1/ASC/caspase-1 growth, X-gal OD620, 72 h; in the data active = inhibition mostly above about 24%, no sharp cut-off; inactive = mostly below about 32%
Yeast superoxide – caloric restriction mimetics inhibiting age-related superoxide in yeast; actives 0.18% (n = 330,000); S. cerevisiae aged cells, superoxide DHE fluorescence; stronger effect = lower value; superoxide response (% of plate mean), % at 10 µM;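 active = superoxide response under a set limit, about three screen SD below normal, cut at about 65% in these data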;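 note: yeast aged for seven days with compound at 30 °C before DHE staining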
UBC13 inh – human UBC13 polyubiquitination inhibition; AID 485273; inhibition, % at 20 µM; actives 0.47% (n = 330,000); UBC13 polyubiquitin chain formation, TR-FRET; P61088; in the data active = inhibition above about 45%, passing the limit was not always enough; inconclusive = no clear call, values can overlap the other calls
Target sequence (P61088 whole entry, looked up): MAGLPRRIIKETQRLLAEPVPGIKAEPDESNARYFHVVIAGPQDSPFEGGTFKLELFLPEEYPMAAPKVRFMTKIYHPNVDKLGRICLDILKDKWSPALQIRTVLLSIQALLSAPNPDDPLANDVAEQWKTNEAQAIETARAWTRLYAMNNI
GRIN3A LBD mod – modulators (binders) of human NR3A ligand-binding domain. NR3A LBD differential scanning fluorimetry, Tm shift; 0% = protein alone, 100% = glycine-bound protein. Tm shift relative to glycine control, % at 25 µM. actives 2.5% (n = 340,000);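 active = melting temperature shift of at least 10% of the positive control shift, at one fixed dose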
dFosB activator – activators of mouse delta FosB homodimer | P13346 | purified delta FosB, TAMRA-CDK5 oligo fluorescence polarization; percent of positive-control signal above neutral wells | activation, % at 25 µM | actives 0.99% (n = 340,000);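 active = mean activation above about 17%, with every replicate also reaching it, limit read from the data, passing the limit was not always enough; inconclusive = only one of the two conditions met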
Casp3 UBC13 ctr – inhibits human caspase-3 in UBC13 counter-screen. inhibition, % at 20 µM. shares compounds with UBC13 inh. Recombinant caspase-3, Caspase-Glo 3/7 luminescence, 60 min. actives 4% (n = 1,400);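 active = mean inhibition across replicates above about 26%, limit read from the data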
Target sequence (P42574 whole entry, looked up): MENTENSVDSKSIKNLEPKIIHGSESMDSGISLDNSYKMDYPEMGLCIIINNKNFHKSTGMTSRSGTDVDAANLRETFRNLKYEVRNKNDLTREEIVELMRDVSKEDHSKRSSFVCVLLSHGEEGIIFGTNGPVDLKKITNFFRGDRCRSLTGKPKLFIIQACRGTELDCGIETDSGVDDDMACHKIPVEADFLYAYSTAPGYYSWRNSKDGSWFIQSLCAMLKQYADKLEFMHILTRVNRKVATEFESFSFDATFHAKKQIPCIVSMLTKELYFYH
UBC13 confirm – confirmation of human UBC13 polyubiquitin inhibitors | AID 488859 | actives 68% (n = 1,400) | UBC13 polyubiquitination, TR-FRET, biochemical | inhibition, % at 10 µM | shares compounds with UBC13 inh; in the data active = inhibition above about 45%; inconclusive = no clear call, values can overlap the other calls
Hits are given with their value; 0 = inactive; ? = inconclusive; - = not tested or not shown. Most compounds without a hit are left out; they make up all but 4.3% or so of the library.

SMILES | NALP1 yeast inh | Yeast superoxide | UBC13 inh | GRIN3A LBD mod | dFosB activator | Casp3 UBC13 ctr | UBC13 confirm
COc1cccc(/C=C/c2ccc3cccc(O)c3n2)c1 | 0 | 0 | 0 | 0 | 0 | - | -
O=C(Nc1ccccc1)N1CCN(c2nc(-c3ccccc3)ns2)CC1 | - | 0 | 49.2 | 0 | 0 | 0 | 63.1
CCC1(c2ccccc2)NC(=O)N(CC(=O)Nc2cc(Cl)ccc2N2CCN(C)CC2)C1=O (configuration not stated) | - | 0 | 87 | 0 | 0 | 0 | 66
O=C(COC(=O)c1ccccc1Br)Nc1cccnc1Cl | - | 0 | 0 | 0 | 0 | - | -
COc1ccc(-c2sc3ccc(-c4ccc5c(c4)OCO5)cc3c2-c2ccc(OC)nc2)cc1 | - | 0 | 0 | 0 | 0 | - | -
O=C(N/N=C/c1ccccc1)c1ccco1 | 0 | 0 | 0 | 0 | 0 | - | -
Nc1cc(=O)[nH]c(SCC(=O)Nc2cc(S(=O)(=O)N3CCOCC3)ccc2Cl)n1 | 0 | 0 | 0 | 0 | 0 | - | -
O=C(CSc1cccc2cccnc12)Nc1cc(C(=O)O)cc(C(=O)O)c1 | 0 | 0 | 0 | 0 | 0 | - | -
N#Cc1nc(-c2cccc3ccccc23)oc1NCCN1CCCCC1 | 0 | 0 | 71 | 0 | 0 | 0 | 91
CSCCC(NC(=O)c1ccccc1Cl)C(=O)N1CCCCC1 (configuration not stated) | - | 0 | 0 | 0 | 0 | - | -
Cn1nc(N)c2c(-c3ccc(Cl)cc3)c(C#N)c(N)nc21 | 0 | 0 | 72.3 | 0 | 0 | 0 | 73.0
COc1cccc(CNc2nc(-c3cccnc3)nc3ccccc23)c1 | 0 | 0 | 53.0 | 0 | 0 | 0 | 0
Cc1ccccc1NC(=O)c1c(C)[nH]c(=S)c(C#N)c1-c1ccc(Cl)cc1 | 0 | 0 | 50 | 0 | - | 0 | ?
CN(CCCNC(=O)C1CCC(CNS(=O)(=O)c2ccccc2)CC1)Cc1ccccc1 (configuration not stated) | 0 | 0 | 0 | 0 | 0 | - | -
COc1ccc(CNC[C@@H](CCCCN(C)Cc2ccc(OC)cc2)N2C[C@H](c3ccccc3)N(CCc3ccc(Cl)c(Cl)c3)C(=O)C2=O)cc1 | 0 | - | 93.4 | 0 | 45.5 | 0 | 74.2
O=C(O)CSc1cc(NS(=O)(=O)c2ccc(Cl)cc2)c2ccccc2c1O | 0 | 0 | - | 0 | 0 | - | -
COc1ccccc1-n1ccnc1SCC(=O)NCC1CCCO1 (configuration not stated) | 0 | 0 | 0 | 0 | 0 | - | -
COc1cccc(/C=C/C(=O)OCC(=O)NC(=O)NC2CCCCC2)c1 | - | 0 | 0 | 0 | 0 | - | -
NC1=NC[C@H](c2ccccc2)N1CCCCC1CCCCC1 | - | 0 | 79 | 0 | 0 | 0 | 72
Cn1nc(N)c2c(-c3ccccc3)c(C#N)c(N)nc21 | 0 | 0 | 59.4 | 0 | 0 | 0 | 58.9
C#CCOCCOCCOCCNc1nc(N2CCN(C(=O)[C@H](CCCCN)n3cc(CN)nn3)CC2)nc(N2CCN(C(=O)[C@H](CCCCN)n3cc(CN)nn3)CC2)n1 | - | 0 | 103.2 | 0 | 0 | 0 | 111.7
CCC[C@@H](CN1CCC[C@H]1CN1C(N)=NC[C@@H]1Cc1ccccc1)N1C[C@@H](Cc2ccccc2)N(CCCC2CCCC2)C1=N | - | 0 | 64.6 | 0 | 0 | 0 | 58.4
CCN(CC)CCOC(=O)c1ccc(N/C=C(/C#N)c2nc(-c3cccc(OC)c3)cs2)cc1 | - | 0 | 99 | 0 | - | 0 | 0
O=C1c2cc(O)c(O)cc2OC(c2ccc(O)c(O)c2)C1O (configuration not stated) | - | - | - | 0 | 0 | - | -
CCCC(C(=O)NC1CCCC1)N(Cc1ccccc1)C(=O)c1snc(C(N)=O)c1N (configuration not stated) | 0 | 0 | 0 | 0 | 0 | - | -
SMILES | NALP1 yeast inh | Yeast superoxide | UBC13 inh | GRIN3A LBD mod | dFosB activator | Casp3 UBC13 ctr | UBC13 confirm
CCc1cccc(N(C(=O)c2csnn2)C(C(=O)NC(C)(C)C)c2ccccn2)c1 (configuration not stated) | 0 | 0 | 0 | 0 | 0 | - | -
COc1ccc(-c2nnc(SCC(=O)Nc3ccc(Cl)cc3)n2C)cc1 | 0 | 0 | 0 | 0 | 0 | - | -
C#CCOCCOCCOCCNc1nc(N2CCN(C(=O)CCCCCCCCCCNC(=O)[C@@H](CCSC)n3cc(CCO)nn3)CC2)nc(N2CCN(C(=O)CCCCCCCCCCNC(=O)[C@H](CO)n3cc(CCCCCN)nn3)CC2)n1 | - | 0 | 118 | 0 | 0 | 0 | 123
C[C@H](CO)N1C[C@H](C)[C@@H](CN(C)S(=O)(=O)c2ccccc2)Oc2c(NC(=O)Nc3ccc(C(F)(F)F)cc3)cccc2C1=O | - | 0 | 51.6 | 0 | 0 | 0 | 0
COc1ccc(C[C@H]2CN3C(=NC[C@@H]3C(C)C)N2CCNC(=O)CCC2CCCCC2)cc1 | 0 | 0 | 52.9 | 0 | 0 | 0 | 0
CCc1ccccc1OCC(=O)OCC(=O)Nc1cc(C)on1 | - | 0 | 48 | 0 | 0 | 0 | 0
Cc1[nH]c2ccccc2c1C(=O)COC(=O)c1ccccc1O | - | 0 | 0 | 0 | 0 | - | -
CCC[C@@H](CN1CCC[C@H]1CN1C(N)=NC[C@H]1CC(C)C)N1C[C@@H](Cc2ccccc2)N(CCCC2CCCC2)C1=N | - | 0 | 76.8 | 0 | 0 | 0 | 82.8
O=C(CCOc1ccccc1)Nc1ccc(S(=O)(=O)Nc2ncccn2)cc1 | - | 0 | 0 | 0 | 0 | - | -
C[C@H](O)Cc1cn(-c2cc3cc(C#Cc4ccsc4)ccc3oc2=O)nn1 | - | 0 | 0 | 0 | 0 | - | -
C#CCOCCOCCOCCNc1nc(N2CCN(C(=O)CCCCCCCCCCNC(=O)[C@@H](CCSC)n3cc(CCO)nn3)CC2)nc(N2CCN(C(=O)CCCCCCCCCCNC(=O)[C@H](CCC(=O)O)n3cc(CCCCCN)nn3)CC2)n1 | - | 0 | 102 | 0 | 0 | 0 | 77
COc1cccc(-c2c(-c3cc(OC)cc(OC)c3)n(C)c3ccc(-c4ccc(OC)nc4)cc23)c1 | - | 0 | 46 | 0 | 0 | 0 | ?
COc1cccc2oc3ccc(C#CC4(N)CCCCC4)cc3c(=O)c12 | 0 | 0 | 52.7 | 0 | 0 | 79.5 | 0
O=C(CN1CCN(c2ccccn2)CC1)Nc1ccccc1F | 0 | 0 | 0 | 0 | 0 | - | -
Cc1cc(NC(=O)CCN2C(=O)/C(=C/c3ccccc3F)SC2=S)no1 | 0 | 0 | 0 | - | - | - | -
O=C(CCC1CCCCC1)NCCN1C2=NC[C@H](Cc3ccc(O)cc3)N2C[C@H]1Cc1ccc(O)cc1 | 0 | - | 0 | 0 | 0 | - | -
CN(C)CCCn1c(=S)[nH]c2ccccc2c1=O | 0 | 0 | 0 | 0 | 0 | - | -
O=C(NN1C(=O)CSC1=S)C(=O)NN1C(=O)CSC1=S | 0 | 0 | 46.8 | 0 | 0 | 0 | 0
CCOc1ccc(NC(=O)CN(C)C(=O)C(C)Oc2ccc(Cl)cc2)cc1OCC (configuration not stated) | - | - | - | 0 | 0 | - | -
N#Cc1ccc(NC(=O)CSc2nc3[nH]c(=O)cc(O)c3s2)cc1 | - | 0 | 0 | 0 | 0 | - | -
CN(C)C(CNC(=O)c1coc2ccccc2c1=O)c1ccccc1 (configuration not stated) | 0 | 0 | 56.4 | 0 | 0 | 0 | 58.9
CCOC(=O)c1[nH]c2ccc(OC)cc2c1NC(=S)N1CCN(c2ccccc2)CC1 | 0 | 0 | 0 | 0 | 0 | - | -
